Experimental data reported in the supplement of paper PMC9492666.

Key:
[1] = system: HCC1937; experiment: relative cell viability, compound + erastin, vs DMSO (fraction of DMSO control); higher = less growth inhibition; settings: 72 h
[2] = system: MDA-MB-231; experiment: as above; settings: 72 h
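Note: viability read by CCK-8 kit in 96-well plates, part of a combination screen pairing lipid-metabolism-targeting compounds with erastin.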

SMILES	relative cell viability [1]	relative cell viability [2]
CC1CC(OC(=O)C(O)c2ccccc2)CC(C)(C)C1 (stereo not drawn) [Cyclandelate] + CCOc1ccccc1-n1c(C(C)N2CCN(C(=O)COc3ccc(Cl)cc3)CC2)nc2ccccc2c1=O [erastin]	0.828	0.606
C[C@H](CCCC(C)(C)O)[C@H]1CC[C@H]2[C@@H]3CC=C4C[C@@H](O)CC[C@]4(C)[C@H]3CC[C@]12C [25-Hydroxycholesterol] + CCOc1ccccc1-n1c(C(C)N2CCN(C(=O)COc3ccc(Cl)cc3)CC2)nc2ccccc2c1=O [erastin]	0.745	0.483
COc1cc(F)c(C(C)C)cc1-c1ccc(C(F)(F)F)cc1CN1C(=O)O[C@H](c2cc(C(F)(F)F)cc(C(F)(F)F)c2)[C@@H]1C [Anacetrapib] + CCOc1ccccc1-n1c(C(C)N2CCN(C(=O)COc3ccc(Cl)cc3)CC2)nc2ccccc2c1=O [erastin]	0.557	0.639
Cc1cc(N2C[C@@H](C)N[C@@H](C)C2)ncc1-c1ccc(-c2nc3c(ccn3C)c(=O)[nH]2)cc1 + CCOc1ccccc1-n1c(C(C)N2CCN(C(=O)COc3ccc(Cl)cc3)CC2)nc2ccccc2c1=O [erastin]	0.506	0.551
CCOC(=O)C(C)(C)Oc1ccc(Cl)cc1 [Clofibrate] + CCOc1ccccc1-n1c(C(C)N2CCN(C(=O)COc3ccc(Cl)cc3)CC2)nc2ccccc2c1=O [erastin]	0.801	0.653
CC1(C)CC[C@]2(C(=O)O[C@@H]3O[C@H](CO)[C@@H](O)[C@H](O)[C@H]3O)CC[C@]3(C)C(=CC[C@@H]4[C@@]5(C)CC[C@H](O[C@@H]6O[C@H](C(=O)O)[C@@H](O)[C@H](O)[C@H]6O)C(C)(C)[C@@H]5CC[C@]43C)[C@@H]2C1 [Chikusetsusaponin IVa] + CCOc1ccccc1-n1c(C(C)N2CCN(C(=O)COc3ccc(Cl)cc3)CC2)nc2ccccc2c1=O [erastin]	0.592	0.682
O=C(O)CC[C@H](O)C(=O)O [L-2-Hydroxyglutaric acid disodium] + CCOc1ccccc1-n1c(C(C)N2CCN(C(=O)COc3ccc(Cl)cc3)CC2)nc2ccccc2c1=O [erastin]	0.747	0.701
N#Cc1ccc(Oc2cccc(NC(=O)Nc3ccc(Cl)c(C(F)(F)F)c3)c2)cc1 + CCOc1ccccc1-n1c(C(C)N2CCN(C(=O)COc3ccc(Cl)cc3)CC2)nc2ccccc2c1=O [erastin]	0.0713	0.127
COc1cc(N2CCN(C)CC2)ccc1Nc1ncc2c(n1)N(C1CCC1)C(=O)N(c1c(C)cccc1C)C2 + CCOc1ccccc1-n1c(C(C)N2CCN(C(=O)COc3ccc(Cl)cc3)CC2)nc2ccccc2c1=O [erastin]	0.56	0.586
CCC1C(O)C2C3CCC(C(C)CCO)C3(C)CCC2C2(C)CCC(O)CC12 (stereo not drawn) + CCOc1ccccc1-n1c(C(C)N2CCN(C(=O)COc3ccc(Cl)cc3)CC2)nc2ccccc2c1=O [erastin]	0.656	0.58
O=S(=O)(c1ccccc1)N(CC(F)(F)F)c1ccc(C(O)(C(F)(F)F)C(F)(F)F)cc1 + CCOc1ccccc1-n1c(C(C)N2CCN(C(=O)COc3ccc(Cl)cc3)CC2)nc2ccccc2c1=O [erastin]	0.835	0.45
O=C(O)C(=O)Nc1sc2c(c1C(=O)O)CCNC2 + CCOc1ccccc1-n1c(C(C)N2CCN(C(=O)COc3ccc(Cl)cc3)CC2)nc2ccccc2c1=O [erastin]	0.755	0.635
Oc1ccc2c(c1)OCO2 [Sesamol] + CCOc1ccccc1-n1c(C(C)N2CCN(C(=O)COc3ccc(Cl)cc3)CC2)nc2ccccc2c1=O [erastin]	0.489	1.02
O=C(CCCCc1ccc2c(c1)OCO2)N1CCCCC1 + CCOc1ccccc1-n1c(C(C)N2CCN(C(=O)COc3ccc(Cl)cc3)CC2)nc2ccccc2c1=O [erastin]	0.549	0.35
